Screening results deposited in PubChem by National Center for Advancing Translational Sciences (NCATS).
HepG2 viability – qHTS for Inhibitors of TGF-b: Cytotox Counterscreen; HepG2 CAGA-GFP viability, ATP luminescence, 18 h; Potency, µM (highest dose often 46.1 µM), inactives show at the top dose activity change, negative = cytotoxicity, usual class: cytotoxic; actives 0.76% (n = 410,000)
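HepG2 CAGA-GFP cells (1000/well, DMEM with 1% FBS) received compound, then TGF-beta at 500 pg/mL final, and were incubated 18 hours at 37 degrees C. Viability was read by CellTiter-Glo luminescence. Media-only wells were set as complete cell-killing and DMSO as no toxicity.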
S2 tox – Viability Counterscreen for Primary qHTS for Inhibitors of ATXN expression. S2 cells (HEK-293 line with an ATXN2-luciferase reporter) viability, CellTiter-Fluor protease fluorescence, 24 h. Potency, µM (top dose mostly 56.7 µM), most hits filed as cytotoxic. actives 0.49% (n = 400,000). AID 651635, 2014; further: nearly all actives have a fitted effect of over 40% in size
HT1080NT lethal – qHTS for induction of synthetic lethality in tumor cells producing 2HG: qHTS for the HT-1080-NT fibrosarcoma cell line. Potency, µM (titrated, usually from 46.1 µM), inactives show top-dose activity, negative = less viability, actives largely listed as cytotoxic. HT-1080-NT fibrosarcoma viability, CellTiter-Glo ATP luminescence, 48 h. AID 686970, 2013. actives 1.6% (n = 360,000);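 further: NT is the 2HG producing partner of a matched IDH1 knockdown line; 0% = DMSO-treated cells and -100% = media-only wells without cells; nearly all actives have a fitted effect of over 55% in size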
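A 48-hour cytotoxicity screen used HT-1080-NT cells plated 2 hours before compound delivery. ATP-based CellTiter-Glo luminescence measured viability, normalized to DMSO and no-cell controls.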
ATXN2 expr inh – Primary qHTS for Inhibitors of ATXN expression; HEK-293 ATXN2-luciferase reporter, luminescence, 24 h; Potency, µM (doses to about 57 µM), inactives show at the top dose activity change, negative = inhibition, hits mostly inhibitors; actives 0.72% (n = 360,000); further: on the % scale 0 is the no-effect control and ±100 the full control effect; nearly all actives have a fitted effect of over 55% in size
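qHTS (up to 57 uM final) was run with 24 h compound exposure of reporter cells at 37 °C. Each well was multiplexed: SteadyGlo luminescence measured ATXN2-luciferase expression after a fluorogenic Gly-Phe-AFC viability readout (25 uM final).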
HT1080 IDH1KD tx – qHTS for induction of synthetic lethality in tumor cells producing 2HG: qHTS for the HT-1080-IDH1KD cell line; HT-1080 IDH1 knockdown viability, ATP luminescence, 48 h; Potency, µM (titrated, usually from 46.1 µM), without a hit: at the highest dose activity, negative = toxicity, most hits filed as cytotoxic; actives 2% (n = 360,000); AID 686971, 2013;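 further: 0% = DMSO wells and -100% = cell-free medium wells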
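% activity derives from luminescence (CellTiter-Glo), normalised to DMSO and no-cell wells. HT-1080-IDH1KD cells, 750/well, had 48 h compound exposure at 37 °C.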
TGFb SMAD3 inh – qHTS for Inhibitors of TGF-b | AID 588855, 2011 | actives 1.2% (n = 410,000) | Potency, µM (titrated, usually from 46.1 µM), without a hit: at the top dose activity, negative = inhibition, actives largely listed as inhibitors | HepG2 CAGA-GFP TGF-b/SMAD3 reporter, GFP fluorescence, 18 h; TGF-beta stimulated, 500 pg/mL final; further: on the % scale 0 is the no-effect control and ±100 the full control effect; nearly all actives have a fitted effect of over 65% in size
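Inhibition was scored as loss of TGF-beta-induced (500 pg/mL final, 18 hours, 37 degrees C) GFP in HEPG2 cells carrying a CAGA-GFP reporter, in DMEM with 1% FBS. Well GFP was summed per cell; Activity was normalised to unstimulated and stimulated DMSO wells, then concentration-response fitting.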
Starred values were filed as active, the others as inactive; i = inactive; u = inconclusive; x = no result given; [ ] = dose if it differs, or a comment. Only some compounds are listed: those with a hit (about 3.8% of all), similar ones and a draw of the others. The call rests on the fitted dose curve; in most records, active means well fitted curve in the direction sought with a large enough effect; inconclusive means small, poorly fitted or top-dose-only effect, or another doubt; inactive means no such curve, though single readings can be large; an effect the other way counts as inactive or inconclusive. Potency means the concentration at half of the fitted maximal effect.

SMILES	HepG2 viability	S2 tox	HT1080NT lethal	ATXN2 expr inh	HT1080 IDH1KD tx	TGFb SMAD3 inh
COc1ccccc1NC(=O)c1sc(-c2ccc(Cl)cc2)cc1N	-39.9%	x	x	x	x	-0.9%
CCOC(=O)c1cccc(NC(=O)Nc2c(C)n(C)n(-c3ccccc3)c2=O)c1	9.6%	i	x	1.9%	x	-2.0%
CC(C)(C)c1cc[n+](C2=C([O-])c3ccccc3C(=O)/C2=N\S(=O)(=O)c2ccccc2)cc1	i	u	u	u	20.6µM*	14.1µM*
CCCN1C=CC(=C2C(=O)c3ccccc3C2=O)C=C1	7.08µM*	u	5.62µM*	u	11.2µM*	5.3%
COc1ccc(N(CC(=O)Nc2cc(Cl)ccc2OC)S(=O)(=O)c2c(C)noc2C)cc1	-27.3%	u	u	u	11.6µM*	0.0%
C[C@H](CO)N1C[C@H](C)[C@@H](CN(C)Cc2ccc(Cl)c(Cl)c2)Oc2c(NC(=O)C3CC3)cccc2C1=O	-39.7%	x	-29.7%	u	-4.0%	u
CCCN1CCN(C(=O)C2CCN(S(=O)(=O)c3c(C)noc3/C=C/c3ccc(C)cc3)CC2)CC1	-61.0%	u	16.4µM*	u	u	u
COc1ccc(-n2cc(-c3ccccc3)c3c(NCCCN4CCOCC4)ncnc32)cc1	-19.7%	x	20.6µM*	u	18.4µM*	9.6%
CCc1ccccc1NC(=O)c1ccc2[nH]c(C)c(C)c2c1	-16.5%	i	x	32.4%	x	18.3%
CCOC(=O)N1CCN(Cc2ccc3c(c2)CN(C(=O)c2noc4c2CCCC4)CCO3)CC1	x	i	x	x	x	x
c1ccc(-c2cc3c(N4CCCC4)ncnc3s2)cc1	-15.1%	i	22.8%	29.4%	8.8%	-16.5%
COc1ccc(C(OCC(O)CNCCc2ccc(S(N)(=O)=O)cc2)c2ccc(OC)cc2)cc1 (stereo not drawn)	-26.1%	i	-24.7%	-14.5%	u	-18.9%
COc1ccc(C(=O)c2ccc(OC)c(OC)c2OC)cc1	-24.4%	u	u	-14.3%	10.3µM*	-25.9%
O=C(c1cc(-c2ccccc2)on1)N1CCOc2ccc(CN3CCN(c4ccccn4)CC3)cc2C1	x	i	x	x	x	x
O=C(c1ccccc1F)N1N=C(C(F)(F)F)CC1(O)c1ccccc1 (stereo not drawn)	-18.0%	u	-4.7%	x	-7.4%	-19.3%
O=C1OC(c2ccc(O)cc2)(c2ccccc2O)c2ccccc21 (stereo not drawn)	-7.3%	i	-2.7%	-8.9%	-7.4%	-26.8%
Cc1cccc(N2CCN(C(=O)c3ccc4ncsc4c3)CC2)c1C	-36.9%	i	2.59µM*	15.9%	5.8µM*	0.0%
O=C(CSc1nnc(-c2ccccc2Br)o1)Nc1nncs1	15.8µM*	i	-3.1%	-21.1%	0.8%	-14.0%
O=C(c1ccc([N+](=O)[O-])s1)N1CCc2ccccc21	-3.1%	i	8.7%	-23.7%	12.2%	-14.9%
S=Cc1ccc(/C=C/c2ccnc3ccccc23)cc1	-31.8%	x	x	x	x	1.0%
COc1ccccc1OCC(=O)N/N=C/C=C/c1ccc([N+](=O)[O-])o1	-76.1%	u	-5.5%	u	u	10µM*
CSc1ccc(/C=C/C(=O)c2ccc(NC(=O)Cc3ccccc3)cc2)cc1	-24.6%	i	u	-12.0%	15.8µM*	-15.6%
CC(C)(C)CNc1cc(N2CCCC2)ccc1[N+](=O)[O-]	-2.2%	i	4.4%	3.4%	3.7%	-0.5%
CC(/C=N\NC(=O)Cn1c(C)nc2ccccc21)=C\c1ccccc1	-11.9%	u	8.2µM*	u	20.6µM*	-18.8%
CCC(C)NC(=O)CSCc1nc(-c2ccc(C)cc2)oc1C (stereo not drawn)	-27.9%	x	x	x	x	u
SMILES	HepG2 viability	S2 tox	HT1080NT lethal	ATXN2 expr inh	HT1080 IDH1KD tx	TGFb SMAD3 inh
CCCC(=O)NC(c1ccc(Cl)cc1Cl)c1ccc2cccnc2c1O (stereo not drawn)	-17.5%	i	u	u	8.2µM*	u
CCc1cccc2c(C(O)(c3c[nH]c4c(CC)cccc34)c3c[nH]c4c(CC)cccc34)c[nH]c12	-14.1%	x	x	x	x	u
COCCCN(C(=S)Nc1cc(Cl)cc(Cl)c1)C(C)c1ccccn1 (stereo not drawn)	15.8µM*	i	u	x	-12.2%	u
O=C1C=C(Nc2ccccc2O)c2ccccc2C1=O	2.51µM*	u	u	14.1µM*	u	1.78µM*
O=C(Nc1ccccc1F)c1nc(S(=O)(=O)Cc2ccccc2F)ncc1Cl	8.91µM*	17.8µM*	x	u	x	4.47µM*
O=C(NCCc1csc(-c2ccc(C(F)(F)F)cc2)n1)c1ccc(F)c(F)c1	-74.4%	u	x	20µM*	x	11.2µM*
COc1ccc(O)c(/C=N/NC(=S)NCCc2ccccc2)c1	-166.2%	u	14.6µM*	u	u	u
Brc1ccc2c(c1)-c1ccccc1C1=NCCN12	-1.6%	u	23.1µM*	x	16.4µM*	15.8µM*
Cc1cc(C)c2c(ccc3ccccc32)n1	1.0%	u	9.0%	-6.3%	18.7%	-36.6%
COc1ccc(N2C(=O)CC(Sc3nc4c(cc3C#N)CCC4)C2=O)cc1 (stereo not drawn)	-9.2%	i	u	36.4%	17.6%	-21.9%
Cc1ccc(CN2C(=O)C(=O)c3cc(C)ccc32)cc1	-13.5%	u	-5.2%	3.8%	-9.6%	u
Cc1ccnn1CC(=O)N1CCOc2c(cc(-c3csc4ccccc34)cc2OC2CCOC2)C1 (stereo not drawn)	x	i	x	x	x	x
CCOc1ccc(NC(=O)c2cc(OC)nc3ccccc23)cc1	-1.8%	u	0.461µM*	-23.9%	0.461µM*	-25.3%
CCCCCCCCN1C(=O)[C@H](CC(=O)NCCCC)C[C@@]2(C(=O)OC)CCCCC=C12	x	28.2µM*	u	-14.6%	u	x
O=C(CC(NC(=O)c1ccccc1)c1ccccc1)OCc1nc(-c2cccc(Cl)c2)no1 (stereo not drawn)	17.1%	x	x	x	x	15.2%
CN(C)c1nc(N)nc(CSc2nnnn2-c2ccc(F)cc2)n1	1.1%	i	0.4%	-2.4%	u	-22.5%
CC12CCC=CC1C(c1ccc3ccccc3c1Br)N(Cc1ccccc1)C2=O (stereo not drawn)	-24.0%	x	x	x	x	u
O=C(C[n+]1cccc2cc(Cl)ccc21)c1ccc(I)cc1	-29.0%	x	x	x	x	u
COc1ccc(-c2nc(CSCC(=O)N3CCN(C)CC3)c(C)o2)cc1OC	2.7%	i	6.9%	3.2%	-0.3%	14.5%
O=C(NC(=S)NCCN1CCOCC1)c1ccccc1	-9.2%	i	-5.8%	21.9%	0.1%	-2.7%
CCOc1ccc(Br)cc1/C(C)=N\NC1=NCCN1	-17.9%	i	20.6µM*	-36.9%	u	-7.3%
COC(=O)c1ccccc1C(=O)N1CCOc2ccc(CN3CCN(c4ccccn4)CC3)cc2C1	x	i	x	x	x	x
